Laboratory results from PubChem BioAssay (Tox21).
Where “and” joins values, the source holds several entries; their conditions need not be identical. Equal entries are not always repeated. Values without a mark were called inactive. Inconclusive results are not listed. A call without a number means that no potency is given here. Calls of active or inactive are those of the source. Unless noted, the call rests on the fitted dose curve; in most records, active means well fitted curve in the direction sought with a large enough effect in the repeat runs; inconclusive means weak or mixed curves; inactive means no such curve, though single readings can be large; an effect the other way counts as inactive or inconclusive.

Experiments:
[1] = qHTS assay for small molecule agonists of the p53 signaling pathway (AID 651631; calls by dose curve; further: nearly all actives have a fitted effect of over 15% in size)
In short: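 We treat p53RE-bla HCT-116 cells with compounds for 16 h at 37 °C, add LiveBLAzer B/G FRET substrate for 2 h at room temperature, and measure fluorescence intensity.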

[2] = qHTS assay for small molecules that induce genotoxicity in human embryonic kidney cells expressing luciferase-tagged ATAD5 (AID 651632); further: nearly all actives have a fitted effect of over 15% in size
In short: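 A rise in luciferase signal from ATAD5-tagged HEK293T cells marks genetic stress. Cells were exposed to compounds for 16 hr at 37C, 5% CO2, then luciferase was quantified after a 30 min room-temperature incubation with Amplite.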

[3] = qHTS assay for small molecule agonists of the p53 signaling pathway - cell viability (AID 651633; calls by dose curve;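 further: p53RE-bla HCT reporter cells with a stable beta-lactamase p53 reporter; series mostly up to about 83 µM; nearly all actives have a fitted effect of over 30% in size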)
In short: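 Viability counter-read: CellTiter-Glo luminescence (30 min, room temperature) in the same p53RE-bla plates. These plates had been exposed to compounds for 16 h at 37 C.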

[4] = qHTS assay for small molecules that induce genotoxicity in human embryonic kidney cells expressing luciferase-tagged ATAD5 - cell viability (AID 651634; calls by dose curve; further: nearly all actives have a fitted effect of over 25% in size)
In short: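 Cytotoxicity counter-readout: after 15.5 hr compound treatment at 37C, live-cell protease activity in ATAD5-luciferase HEK293T cells measured by CellTiter-Fluor fluorescence, 30 min development at 37C.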

[5] = qHTS assay for small molecule disruptors of the mitochondrial membrane potential - cell viability (AID 720634; calls by dose curve;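 further: human HepG2 liver cancer cells; series mostly up to about 83 µM; nearly all actives have a fitted effect of over 20% in size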)
In short: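 Cytotoxicity was quantified from ATP content by CellTiter-Glo luminescence in the same wells as the MMP dye read-out. HepG2 (2,000 cells/well) were plated overnight and exposed to compounds for 1 hr at 37 C.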

[6] = qHTS assay for small molecule disruptors of the mitochondrial membrane potential (AID 720635); further: potency means the concentration at half of the fitted maximal effect
In short: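 Mitochondrial membrane potential tracked with Mito-MPS dye, red aggregates (ex 540/em 590 nm) against green monomers (ex 490/em 535 nm). Compound treatment 1 hr at 37C, dye 30 min in HepG2.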

[7] = qHTS assay to test for compound auto fluorescence at 590 nm (red) in HepG2 cells (AID 720674)
In short: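 We screened compounds on adherent HepG2 cells, incubating them for an hour at 37 C in 5% CO2 before reading emission at 590 nm under 540 nm excitation; values reflect equivalence to Rose Bengal sodium fluorescence.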

[8] = qHTS assay to test for compound auto fluorescence at 535 nm (green) in HepG2 cells (AID 720675)
[9] = qHTS assay to test for compound auto fluorescence at 460 nm (blue) in HEK293 cells (AID 720678)
In short: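 Blue read-out at excitation 405 nm and emission 460 nm follows overnight compound exposure of HEK293 cells at 37C in 5% CO2. Activity is given as auto fluorescence equivalency to triamterene.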

[10] = qHTS assay to test for compound auto fluorescence at 590 nm (red) in HEK293 cells (AID 720679)
In short: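 Red channel, Ex/Em 540/590nm; signal expressed as equivalency to Rose Bengal sodium. HEK293, 2,000 cells/well, 10% dialyzed FBS; 23 nL compound pinned after 4-5 hr attachment; overnight 37C/5% CO2 before reading.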

[11] = qHTS assay to test for compound auto fluorescence at 535 nm (green) in HEK293 cells (AID 720680)
[12] = qHTS assay to test for compound auto fluorescence at 460 nm (blue) in HEK293 cell free culture (AID 720681)
In short: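 Blue fluorescence (Ex 405/Em 460 nm, triamterene-equivalent) was read immediately after pin transfer of compound or DMSO into medium (DMEM, 10% FBS) without cells.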

[13] = qHTS assay to test for compound auto fluorescence at 535 nm (green) in HEK293 cell free culture (AID 720682)
In short: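 Green-channel intensity (Ex/Em 485/535 nm) was recorded from compound-treated wells containing only DMEM with 10% FBS. Fluorescein provided the equivalency standard.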

[14] = qHTS assay to test for compound auto fluorescence at 590 nm (red) in HEK293 cell free culture (AID 720683)
In short: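 Red-channel autofluorescence of compounds in culture medium (DMEM, 10% FBS), no cells, measured at 540/590 nm. Rose Bengal sodium is the reference fluorophore for equivalence.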

[15] = qHTS assay to test for compound auto fluorescence at 590 nm (red) in HepG2 cell free culture (AID 720684)
In short: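 No cells present: MEM + 10% FBS only. Compound pinned in, red label read (540/590 nm). Activity = fluorescence equivalent to Rose Bengal sodium.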

[16] = qHTS assay to test for compound auto fluorescence at 535 nm (green) in HepG2 cell free culture (AID 720686)
[17] = qHTS assay to test for compound auto fluorescence at 460 nm (blue) in HepG2 cells (AID 720687)
In short: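 Blue-channel autofluorescence (Ex/Em 405/460 nm, triamterene-equivalent) was measured after 1 hr compound exposure at 37 C, 5% CO2. Cells were HepG2, plated overnight at 37 C in MEM plus 10% FBS.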

[18] = biological target: Glucocorticoid receptor (Homo sapiens) (UniProt P04150); assay: qHTS assay to identify small molecule agonists of the glucocorticoid receptor (GR) signaling pathway (AID 720691; active means well fitted activation curve with a large enough effect in the signal ratio in the repeat runs, not every such curve was filed as active; the % refers to the signal ratio)
Glucocorticoid receptor (Homo sapiens), sequence (P04150 whole entry, looked up): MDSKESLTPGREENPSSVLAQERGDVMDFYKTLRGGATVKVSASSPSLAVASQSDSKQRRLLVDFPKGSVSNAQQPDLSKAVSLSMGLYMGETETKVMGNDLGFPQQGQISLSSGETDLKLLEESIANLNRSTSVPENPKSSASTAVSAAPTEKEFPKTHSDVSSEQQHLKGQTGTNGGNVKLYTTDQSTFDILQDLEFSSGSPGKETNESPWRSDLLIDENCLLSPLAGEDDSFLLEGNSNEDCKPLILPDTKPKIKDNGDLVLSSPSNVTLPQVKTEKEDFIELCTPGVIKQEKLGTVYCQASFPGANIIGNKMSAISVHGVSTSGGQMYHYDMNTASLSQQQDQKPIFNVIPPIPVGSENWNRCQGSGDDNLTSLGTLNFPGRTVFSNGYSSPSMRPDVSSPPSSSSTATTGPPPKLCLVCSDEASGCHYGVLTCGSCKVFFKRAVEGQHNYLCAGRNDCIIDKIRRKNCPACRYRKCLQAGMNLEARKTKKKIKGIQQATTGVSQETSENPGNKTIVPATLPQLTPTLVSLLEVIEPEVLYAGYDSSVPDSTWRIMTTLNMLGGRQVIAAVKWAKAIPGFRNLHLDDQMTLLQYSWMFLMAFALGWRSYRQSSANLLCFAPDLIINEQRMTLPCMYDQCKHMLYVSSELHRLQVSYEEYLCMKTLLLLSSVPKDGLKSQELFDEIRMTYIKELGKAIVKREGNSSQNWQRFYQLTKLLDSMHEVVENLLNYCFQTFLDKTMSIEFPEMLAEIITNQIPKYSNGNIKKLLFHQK
In short: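 Agonist-mode qHTS in HeLa cells stably expressing a glucocorticoid-response-element beta-lactamase reporter. Fluorescence intensity read with FRET substrate (2 h, room temperature) after 18 h compound treatment at 37 C.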

[19] = biological target: Glucocorticoid receptor (Homo sapiens) (UniProt P04150); assay: qHTS assay to identify small molecule antagonists of the glucocorticoid receptor (GR) signaling pathway (AID 720692; active means well fitted inhibition curve with a large enough effect in the signal ratio in the repeat runs, not every such curve was filed as active; the % refers to the signal ratio)
In short: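 Inhibition of dexamethasone-driven (5 nM final) beta-lactamase expression was measured in GRE-reporter HeLa cells over 18 h at 37C. Fluorescence was read after 2 h with the B/G FRET substrate at room temperature.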

[20] = qHTS assay to test for compound auto fluorescence at 460 nm (blue) in HepG2 cell free culture (AID 720685)
In short: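 Cell-free plates of MEM plus 10% FBS received 23 nL compound or DMSO vehicle; blue-channel (405/460 nm) intensity scored against triamterene as reference fluorophore.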

Row | Structure (SMILES) | Potency [1] | Potency [2] | Potency [3] | Potency [4] | Potency [5] | Potency [6] | outcome [7] | outcome [8] | outcome [9] | outcome [10] | outcome [11] | outcome [12] | outcome [13] | outcome [14] | outcome [15] | outcome [16] | outcome [17] | Potency [18] | Potency [19] | outcome [20]
1 | C=CC(C)(O)CC/C=C(\C)CCC=C(C)C (centres undefined) | inactive | inactive | inactive | inactive | inactive | 12.4 µM (active) and 27.3 µM (active) | inactive | inactive | inactive | inactive | inactive | inactive | inactive | inactive | inactive | inactive | inactive | inactive | inactive | –
2 | CCC(=O)Nc1ccc(O)cc1 | inactive | inactive | inactive | inactive | inactive | inactive | inactive | inactive | inactive | inactive | inactive | inactive | inactive | inactive | inactive | inactive | inactive | inactive | inactive | inactive
3 | CCCCNC(=S)NCCCC | inactive | inactive | inactive | inactive | inactive | inactive | inactive | inactive | inactive | inactive | inactive | inactive | inactive | inactive | inactive | inactive | inactive | inactive | inactive | inactive
4 | C1CSCCS1 | inactive | inactive | inactive | inactive | inactive | inactive | inactive | inactive | inactive | inactive | inactive | inactive | inactive | inactive | inactive | inactive | inactive | inactive | inactive | inactive
5 | OCc1ccccc1O | inactive | inactive | inactive | inactive | inactive | inactive | inactive | inactive | inactive | inactive | inactive | inactive | inactive | inactive | inactive | inactive | inactive | inactive | inactive | inactive
6 | CCOC(=O)C(Br)c1ccccc1 (centres undefined) | inactive | inactive | inactive | inactive | inactive | inactive | inactive | inactive | inactive | inactive | inactive | inactive | inactive | inactive | inactive | inactive | inactive | – | – | –
7 | CCN(CC)C(=O)N(CC)CC | inactive | inactive | inactive | inactive | inactive | inactive | inactive | inactive | inactive | inactive | inactive | inactive | inactive | inactive | inactive | inactive | inactive | inactive | inactive | inactive
8 | CCOC(=O)c1ccccc1O | inactive | inactive | inactive | inactive | inactive | inactive | inactive | inactive | inactive | inactive | inactive | inactive | inactive | inactive | inactive | inactive | inactive | inactive | inactive | inactive
9 | COC(=O)c1ccc(OC)cc1 | inactive | inactive | inactive | inactive | inactive | inactive | inactive | inactive | inactive | inactive | inactive | inactive | inactive | inactive | inactive | inactive | inactive | inactive | inactive | inactive
10 | NC/C=C/C(=O)O | inactive | inactive | inactive | inactive | inactive | inactive | inactive | inactive | inactive | inactive | inactive | inactive | inactive | inactive | inactive | inactive | inactive | inactive | inactive | inactive
11 | Cc1ccc(C=O)s1 | inactive | inactive | inactive | inactive | inactive | inactive | inactive | inactive | inactive | inactive | inactive | inactive | inactive | inactive | inactive | inactive | inactive | – | – | inactive
12 | FC(F)(F)C(F)(F)C(F)(F)C(F)(F)C(F)(F)C(F)(F)C(F)(F)C(F)(F)Br | inactive | inactive | inactive | inactive | inactive | inactive | inactive | inactive | inactive | inactive | inactive | inactive | inactive | inactive | inactive | inactive | inactive | inactive | inactive | inactive
